KB-V1 MDR tox: KB-V1 MDR subline cytotoxicity. KB-V1 MDR cells viability, CellTiter-Glo, 72 h. Potency, µM (titrated, usually from 46.1 µM), usual class: cytotoxic. 3.4% of 400,000 active; note: % is set by controls: 0 for no effect and ±100 for the full control effect; nearly all actives have a fitted effect of over 60% in size
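Readout: CellTiter-Glo luminescence, 10 min after addition. Cells: KB-V1 MDR subline, 72 h at 37 degrees C with compound. Analysis: corrected, normalized data fitted to concentration-effect curves.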
MCF10A rerep: induces DNA re-replication in MCF 10a normal breast cells | Potency, µM (doses to about 46.1 µM), inactives show at the top dose activity, positive = re-replication, hits mostly activators | 2.9% of 350,000 active | AID 624296 | MCF 10A DNA re-replication, Hoechst nuclear intensity, 48 h; note: % of control where 0% means no effect; nearly all actives have a fitted effect of over 50% in size
KB-3-1 tox: KB-3-1 parental cell cytotoxicity; KB-3-1 viability, CellTiter-Glo ATP luminescence, 72 h; Potency, µM (doses to about 46.1 µM), hits mostly cytotoxic; 1.4% of 400,000 active; AID 1347075; note: % is set by controls: 0 for no effect and ±100 for the full control effect; nearly all actives have a fitted effect of over 60% in size
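Here the drug-naive KB-3-1 line serves as comparator for MDR sub-line selectivity; cells received compound titrations, 72 h at 37 °C, then CellTiter-Glo readout.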
ELG1 DNA repair: inhibitors of ELG1-dependent DNA repair in HEK293T cells. AID 504467. HEK293T ELG1-luciferase reporter, luminescence, 16 h; DNA damage induced by 5-fluorouridine. 2.3% of 330,000 active. Potency, µM (series often up to 46.1 µM), without a hit: at the highest dose activity change, negative = inhibition, actives largely listed as inhibitors; note: % is set by controls: 0 for no effect and ±100 for the full control effect; nearly all actives have a fitted effect of over 55% in size
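DMSO vehicle served as the neutral condition. Each well held 2,000 cells given 5-fluorouridine plus compound; after 16 hr at 37 °C/5% CO2, ONE-Glo was added and luciferase measured 30 min later.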
SW480 rereplic: induces DNA re-replication in SW480 colon adenocarcinoma cells. SW480 DNA re-replication, Hoechst DNA content imaging, 48 h. Potency, µM (titrated, usually from 46.1 µM), inactives show at the top dose re-replication activation, most hits filed as activators. 1.8% of 340,000 active. AID 624297; note: % of control where 0% means no effect; nearly all actives have a fitted effect of over 55% in size
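Treated cells incubate 48 hr (37 C, 5% CO2), are stained 40 min with Hoechst, and nuclear fluorescence is enumerated; a rise in nuclei with high DNA signal marks re-replication.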
Active calls of the source: *; i = inactive; ? = inconclusive; nt = not tested or not shown; [ ] = remark or other dose. Most compounds without a hit are left out; they make up all but 8.2% or so of the library. Calls come from the whole dose curve; as a rule, active = well fitted curve in the direction sought with a large enough effect; inconclusive = small, poorly fitted or top-dose-only effect, or another doubt; inactive = no such curve, though single readings can be large; an effect the other way counts as inactive or inconclusive. Potency is the fitted concentration of half-maximal effect.

SMILES	KB-V1 MDR tox	MCF10A rerep	KB-3-1 tox	ELG1 DNA repair	SW480 rereplic
COc1ccc(-n2c(COc3ccc(Cl)cc3)nnc2SCc2ccc(C#N)cc2)cc1	?	15%	i	?	2%
CCOc1cc(/C=C/c2ccc3cccc([N+](=O)[O-])c3n2)ccc1OCC(=O)N(C)C	18µM*	28%	?	16µM*	?
CN1CCN(c2ccc(NC(=O)c3ccc(Br)o3)cc2)CC1	i	19%	i	?	13%
Cc1ccc(N=CC=C2OC(C)(C)C(C)(C)O2)cc1	i	16µM*	?	1%	0.82µM*
CCc1nc2c(OCCOc3ccc(F)cc3)cccn2c1N(C=O)Cc1ccc(OC)cc1	18µM*	nt	i	nt	nt
CCCC(=O)N1CCN(c2ccc(NC(=S)NC(=O)c3cccc(C)c3)cc2)CC1	?	12%	?	16µM*	-5%
Cc1cccc(NC(=O)c2cn(-c3ccccc3)nc2-c2ccccc2)c1C	?	nt	i	nt	nt
O=C(Nc1ccccc1)N1CCc2c([nH]c3ccccc23)C1C(F)(F)F (stereo unspecified)	?	?	i	?	?
O=C(NC(=S)N1CCOCC1)c1cn(-c2ccccc2)nc1-c1ccc(F)cc1	21µM*	9%	i	-22%	10%
CCOC(=O)c1cnc2ccc(OC)cc2c1Nc1cccc(C(C)=O)c1	i	nt	i	nt	nt
Cc1cccc(N2CCN(C(=O)CN3CCOc4ccccc43)CC2C)c1 (stereo unspecified)	i	1%	i	?	?
COc1cccc(NC(=O)CN(C)C(=O)c2cc(-c3ccccc3)nc3ccc(C)cc23)c1	i	?	i	nt	?
Cc1c(C(=O)NCc2ccc3c(c2)OCO3)sc(=O)n1Cc1cccc(F)c1	?	nt	i	nt	nt
CCOc1cc(-c2cc(-c3ccc(C)o3)nc(N)c2C#N)ccc1O	23µM*	?	?	16µM*	?
CCn1c(SCC(=O)Nc2nc(-c3ccccc3)cs2)nnc1-c1ccccc1	18µM*	3%	i	?	-16%
O=C(c1ccc(S(=O)(=O)Nc2ccc(F)cc2)cc1)N1CCN(c2ccccn2)CC1	?	-2%[9.22 µM]	i	16µM*	-1%
Cc1ccc(-c2nnc(N3CCOCC3)c3ccccc23)cc1S(N)(=O)=O	i	3%	i	nt	-7%
Cc1nn(Cc2ccccc2)c(C)c1C(=O)NCCN1C(=O)S/C(=C\c2ccccc2)C1=O	?	26µM*	i	-10%	?
CCOc1ccc(NC(=O)CSc2oc(-c3cccs3)nc2S(=O)(=O)c2ccc(C)cc2)cc1	i	nt	i	nt	nt
COc1ccc(-c2nnc(CSc3nnc(-c4ccncc4)n3C3CCCCC3)o2)cc1OC	13µM*	12%	i	?	-3%
Cc1ccc(OCc2nnc(SCC(=O)c3ccccc3)n2-c2ccccc2)cc1	i	?	i	23µM*	30%
COc1ccc(N2CCN(C(c3ccccc3OC)c3nnnn3C3CCCC3)CC2)cc1 (stereo unspecified)	i	6%	i	-15%	1%
CC(C)C(NC(=O)c1ccc(Cl)cc1)C(=O)NC1=NCCS1 (stereo unspecified)	21µM*	4%	i	2%	-7%
CC(C)(C)n1ncc(Oc2ccccc2[N+](=O)[O-])c(Cl)c1=O	18µM*	5%	i	-17%	?
COC(=O)CNC(c1ccccc1)c1cc(Br)ccc1NC(=O)CCN1CCOCC1 (stereo unspecified)	?	18µM*	i	6%	?
SMILES	KB-V1 MDR tox	MCF10A rerep	KB-3-1 tox	ELG1 DNA repair	SW480 rereplic
COc1ccc(CNC(=O)COc2ccc(S(=O)(=O)N3CCOCC3)cc2C)cc1	?	0%	i	-11%	14%
CCOC(=O)c1ccccc1Nc1nc2ccc(C)cc2n2nnnc12	i	nt	i	nt	nt
C=C(C)COc1ccc(-c2n[nH]c(C)c2Oc2ccccc2OC)c(O)c1	?	?	?	?	25%
CN(C)S(=O)(=O)c1cccc(NC(=O)c2cc(-c3cccs3)nn2-c2cccc(Cl)c2)c1	2.3µM*	-9%	9.2µM*	12µM*	-18%
Clc1cccc(Cl)c1CSc1nnc(CN2CCOCC2)n1-c1ccccc1	i	?	i	-5%	-13%
O=C(NCCCCCCNC(=O)OCc1ccccc1)OCc1ccccc1	i	-1%	i	nt	1%
Cn1nc(SCc2ccccc2)c(=O)n(C(c2ccccc2)c2ccccc2)c1=O	21µM*	1%	?	nt	1%
FC(F)(F)c1nnc2c(Sc3ccccn3)nc3ccccc3n12	?	?	?	0%	?
Nc1cccc(C#Cc2ccc3c(c2)C(=O)/C(=C/c2ccsc2)O3)c1	i	6%	i	16%	?
c1ccc(NCc2cccnc2)cc1	i	-5%	i	0%	-4%
CCOC(=O)/C(=C\c1ccc(OC(F)F)cc1)C1=Nn2c(nnc2-c2ccc(Cl)cc2)SC1	i	5.2µM*	?	12µM*	16µM*
Cc1cccc(NC(=O)CSc2nc3ccc(N4C(=O)c5ccccc5C4=O)cc3s2)c1C	i	9.2µM*	i	-3%	?
COc1ccc(CNC(=O)Cn2ccc3cc(S(=O)(=O)N4CCCC4)ccc32)c(OC)c1	i	nt	i	nt	nt
CCN(CC)CCCN(C(=O)c1ccco1)c1nc(-c2ccc(C)cc2)cs1	i	17%	i	-6%	?
CC1CN(S(=O)(=O)c2cc(C(=O)N(C)Cc3cccs3)ccc2Cl)CC(C)O1 (stereo unspecified)	10µM*	11%	i	-29%	-3%
CCc1nn(-c2ccccc2)c2nc(-c3cccc(OC)c3)c3cc(OC)c(OC)cc3c12	i	nt	i	nt	nt
Cc1cc(C)c(NC(=O)CSc2nc(COc3ccccc3)nc3ccccc23)c(C)c1	i	?	i	?	?
Cc1nnc(SCc2cc(=O)[nH]c(/N=C(\N)Nc3ccccc3)n2)s1	?	18µM*	?	0%	?
O=C(Oc1ccc(Cl)c2cccnc12)c1ccco1	?	7.3µM*	?	?	?
CN(C)c1ccc(C(=C2C=CC(=[N+](C)C)C=C2)c2ccc(N(C)C)cc2)cc1	i	3%	2.6µM*	nt	?
CC1(Cc2ccc(Cl)cc2)C(=O)Nc2c(Cl)cccc21 (stereo unspecified)	i	nt	i	nt	nt
Cc1cnc(=O)[nH]c1SCC(=O)c1ccc(F)cc1	i	18µM*	i	?	74%
COc1ccc(CCNC(=O)C(=O)NCC2CCCO2)cc1 (stereo unspecified)	i	-10%	i	10%	-7%
OC(c1ccc(F)cc1)(C1CCCCC1)C(CN1CCOCC1)c1ccccc1 (stereo unspecified)	i	1%	i	-25%	-35%
Cc1sc(C(C2C(=O)CC(C)(C)CC2=O)C2C(=O)CC(C)(C)CC2=O)cc1[N+](=O)[O-]	i	?	i	?	13%

Assay outcomes from PubChem.
